# CHT block: inhibitors of human choline transporter CHT; Q9GZV3; CHT-expressing cells, membrane potential dye, choline response; hits give low values; B-score at 10 µM; 310,000 compounds, 0.86% hits; AID 488975;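 active = B-score over 3 SD under the library average, and starting fluorescence ratio not unusually high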;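 also: choline stimulus applied at its EC90 after an EC20 pre-addition; B-score computed on integrated fluorescence ratio after choline addition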
# TMEM16A act: activates or potentiates the mouse TMEM16A chloride channel; Q8BHY3; AID 623877; B-score at 10 µM; HEK293 TMEM16A/YFP-H148Q/I152L, iodide quench fluorescence; hits give low values; 340,000 compounds, 0.3% hits;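 active = fluorescence-ratio B-score plate-corrected deviation score at least 3 library SD below zero, with starting fluorescence score within 5 deviations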;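 also: channel opened by trigger with iodide after compound preincubation; score built on the fluorescence ratio of max minus min over baseline; more negative score means more quench and so TMEM16A activation or potentiation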
# ANO1 block: blocks the mouse calcium-activated chloride channel TMEM16A; normalized B-score (activity score, 25-100; higher = stronger inhibition) at 10 µM; HEK293 TMEM16A/YFP iodide influx fluorescence, ionomycin; AID 588511; 310,000 compounds, 1.2% hits; Q8BHY3;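 active = ratio plate-corrected score three or more library SD toward inhibition, starting fluorescence score within five deviations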;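 also: score derived from kinetic fluorescence span divided by baseline fluorescence per well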
# CHT allo act: allosteric activators of human choline transporter CHT | B-score at 10 µM | AID 488977 | Q9GZV3 | 310,000 compounds, 0.49% hits | CHT-expressing cells, membrane potential dye, choline EC20; hits give high values; LV-AA mutant CHT in HEK293 cells;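 active = initial fluorescence not abnormally high and integrated response B-score, plate-corrected, over 3 SD above library mean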
# GPR7 antagonist: antagonists of human GPR7 (neuropeptides B/W receptor 1). P48145. GPR7-expressing cells, fluorescence antagonist assay. inhibition, % at 4.4 µM. 290,000 compounds, 1.1% hits; in the data active = inhibition above about 16%, passing the limit was not always enough;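 also: cells stimulated with the agonist NPW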
# Kir21 inh: Kir2.1 (mouse) channel inhibition; P35561; HEK293-Kir2.1, FluxOR thallium flux fluorescence; hits give low values; B-score at 10 µM; 310,000 compounds, 0.85% hits; AID 1672;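 active = fluorescence ratio B-score at or below minus 3 SD of library scores, with starting-brightness B-score within 2 SD, cut at about -4.2 in these data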;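 also: channel flux triggered by added potassium and thallium sulfate stimulus; B-score of peak minus minimum fluorescence over baseline after thallium stimulus; more negative B-score means stronger Kir2.1 block with less thallium influx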
# Hits are given with their value; – = inactive; · = no result given. Only some compounds are listed: those with a hit (about 3.7% of all), similar ones and a draw of the others.
SMILES,CHT block,TMEM16A act,ANO1 block,CHT allo act,GPR7 antagonist,Kir21 inh
CCc1ccc(OCCNc2cc(N3CCNC(C)C3)ccc2[N+](=O)[O-])cc1 (stereo not drawn),·,–,·,·,·,·
COc1ccc2ccccc2c1CNC(C)c1ccccc1 (stereo not drawn),–,–,–,–,–,-5.5
O=C(COC(=O)c1cccc(OC(F)F)c1)Nc1cccc(S(=O)(=O)N2CCCC2)c1,·,–,·,·,·,·
N#CC1=C(S)N(c2ccccc2)C2(CCCCC2)NC1=O,–,-5,–,–,–,–
O=C(NCc1cccnc1)/C(=C\c1ccc(-c2ccc(Br)cc2)o1)S(=O)(=O)c1ccccc1,–,–,–,–,23,–
CC(C)c1cccc(C(C)C)c1NC(=O)CNCC(O)c1ccccc1 (stereo not drawn),–,·,–,–,–,–
O=c1c2c(-c3ccccc3)csc2ncn1/N=C/c1cccc([N+](=O)[O-])c1O,–,–,25,–,–,–
O=C(N/N=C/c1cn(Cc2ccccc2)c2ccccc12)c1ccncc1,–,–,100,–,–,–
COC(=O)C1CN(C(=O)COc2cccc(C)c2C)c2ccccc2O1 (stereo not drawn),–,–,–,–,–,–
CC(=O)c1c(C)[nH]c(C(=O)OCCOc2ccccc2)c1C,–,–,–,–,–,–
COc1ccc(Br)c(C(=O)NCC2CCCCC2)c1,–,–,–,–,–,–
CCOC(=O)Cn1c(=O)oc2cc(S(=O)(=O)NCCc3ccc(C)cc3)ccc21,–,–,–,–,–,–
N#Cc1c(NCCN)nc(NCc2ccccc2)c2c1CCN(Cc1ccccc1)C2,·,–,·,·,–,·
C[C@H](CO)N1C[C@H](C)[C@@H](CN(C)C(=O)NC2CCCCC2)Oc2ccc(NC(=O)Nc3ccccc3)cc2C1=O,·,–,·,·,·,·
COc1cc(Cl)c(C)cc1NC(=O)CNC(C)c1ccccc1OC (stereo not drawn),–,–,–,–,–,-4.2
Cc1cc(=O)oc2cc(NC(=S)NNC(=O)c3c(Cl)cnn3C)ccc12,–,–,–,–,–,–
Cc1[nH]c2ccccc2c1C(=O)CN1C(=O)NC(C)(c2ccc(Cl)cc2Cl)C1=O (stereo not drawn),–,–,–,–,62,–
COc1ccccc1N1CCN(C(=O)c2cc(-c3ccc(F)cc3)[nH]c2C)CC1,–,–,–,–,–,–
Cc1cc(NC(=O)CSc2cn(CC(=O)N(C(C)C)C(C)C)c3ccccc23)no1,–,–,–,–,–,–
CCc1cc2c3c(c1)/C(=C1/SC(N)=NC1=O)C(=O)N3C(C)(C)C=C2C,–,–,100,–,–,–
CCOP(=O)(c1ccccc1)C(O)c1ccccc1 (stereo not drawn),–,–,–,–,–,–
CC1=NOC(=O)/C1=C\c1ccc(-c2ccc(Cl)c(C(=O)O)c2)o1,·,–,·,·,–,–
COc1ccccc1N1CCN(C(=O)c2oc3cc(C)cc(C)c3c2C)CC1,–,–,25,–,–,–
Cc1cc(N2CCN(C)CC2)nc2ccc(NC(=S)NCc3cccs3)cc12,–,–,–,–,–,–
Cc1sc2cc3c(c(C(=O)c4ccccc4)[n+]2c1C)-c1cccc2cccc-3c12,–,·,100,–,–,-13
SMILES,CHT block,TMEM16A act,ANO1 block,CHT allo act,GPR7 antagonist,Kir21 inh
O=C(COC(=O)c1ccccc1C(=O)c1ccc(Cl)c([N+](=O)[O-])c1)NC1CCCCCC1,–,–,–,–,30,–
CCOC(=O)C1(CCc2ccccc2)CCN(Cc2ccc(OC)cc2)CC1,–,–,25,–,–,-5.2
Cc1ccc(S(=O)(=O)N2[C@@H](c3cccc(Cl)c3)C(C(=O)O)=CC[C@H]2c2cccc(Cl)c2)cc1,–,–,100,–,·,·
CCc1ccc(CN2CCC(Oc3ccc(C(=O)N4CCCC4)cc3)CC2)cc1,–,–,–,–,–,–
O=C(CCS(=O)(=O)c1ccccc1)NNC(=O)CSc1ccccc1F,·,–,·,·,·,·
COc1ccc(N2CCN(C(=O)CN3CCN(c4nc(-c5ccc(F)cc5)cs4)CC3)CC2)cc1,–,–,25,–,–,–
CCc1nn(C(C)C(=O)NCc2cccc(Cl)c2)c(=O)c2cc3occc3n12 (stereo not drawn),–,–,–,–,–,–
COc1ccccc1CCNC(=O)COc1cccc2c1OC(C)(C)C2,–,–,–,–,·,-6.4
Cc1cc(C)n(C(=O)/C(C#N)=N/Nc2cc(Cl)cc(Cl)c2)n1,–,–,100,–,–,–
